# Source: PubChem BioAssay
# Compounds with a hit are over-represented: about 3% of the library has one in this group of screens.
# A549 viability – kills or reduces viability of A549 cells in Nrf2 counter-screen. Potency, µM (top dose mostly 46 µM), for inactives: at the top dose activity change, negative = cytotoxicity, actives largely listed as inhibitors. A549 ARE-Fluc cells, CellTiter-Fluor viability, 18-24 h. 390,000 compounds, 0.16% hits; also: % is scaled to controls: 0 for no effect and ±100 for the full control effect
#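 A549 ARE_Fluc cells in 5% FBS OPTI-MEM were exposed to compounds in concentration-response for 18-24 h at 37 deg C. Viability was read by CellTiter-Fluor fluorescence (Ex 405/Em 525) after 30 min, before the luciferase read.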
# TrxR1 inh – rat TrxR1 inhibition; O89049; recombinant rTrxR1, NADPH fluorescence consumption, selenite substrate; Potency, µM (series often up to 114 µM), for inactives: top-dose activity change, negative = inhibition, most hits filed as inhibitors; 390,000 compounds, 1% hits; AID 588453; also: % is scaled to controls: 0 for no effect and ±100 for the full control effect; nearly all actives have a fitted effect of over 65% in size
# Target sequence (O89049 whole entry, looked up): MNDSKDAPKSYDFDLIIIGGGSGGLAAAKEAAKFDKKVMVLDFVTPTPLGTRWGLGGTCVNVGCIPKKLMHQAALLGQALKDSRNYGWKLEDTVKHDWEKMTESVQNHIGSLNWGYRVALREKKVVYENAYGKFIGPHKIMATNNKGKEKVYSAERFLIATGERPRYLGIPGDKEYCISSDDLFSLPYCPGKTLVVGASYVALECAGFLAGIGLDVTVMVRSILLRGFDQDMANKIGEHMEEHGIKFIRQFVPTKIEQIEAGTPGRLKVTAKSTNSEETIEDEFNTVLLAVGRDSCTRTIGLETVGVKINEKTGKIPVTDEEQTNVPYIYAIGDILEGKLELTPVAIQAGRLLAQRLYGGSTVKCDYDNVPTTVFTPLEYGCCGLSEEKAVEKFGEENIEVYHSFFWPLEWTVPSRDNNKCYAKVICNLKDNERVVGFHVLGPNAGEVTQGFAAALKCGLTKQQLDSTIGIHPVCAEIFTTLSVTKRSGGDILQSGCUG
#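 Rat TrxR1 (90 nM in the dispensed reagent) was pre-reduced with 400 uM NADPH for 5 min at room temperature, then incubated with compound for 15 min. After 400 uM selenite was added, NADPH fluorescence (Ex 340/Em 450 nm) was followed for 8 min.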
# Nrf2 ARE act – activators of Nrf2 (ARE) signaling | 410,000 compounds, 0.31% hits | Potency, µM (top dose mostly 46.1 µM), without a hit: at the top dose activation, usual class: activators | AREc32 ARE-luciferase reporter (MCF7-derived line), luminescence, 24 h; also: % of control where 0% means no effect; nearly all actives have a fitted effect of over 65% in size
#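 Quantitative high-throughput format: AREc32 reporter cells, 1000 per well, received compound by pin transfer and were incubated 24 hr at 37 deg C, 5% CO2, before Steady-Glo luminescence detection.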
# Nrf2 inh – blocks Nrf2 signaling; A549 ARE-Fluc reporter, luciferase luminescence, 18-24 h; Potency, µM (highest dose often 46 µM), without a hit: at the top dose activity change, negative = inhibition, most hits filed as inhibitors; 360,000 compounds, 2.1% hits; also: % is scaled to controls: 0 for no effect and ±100 for the full control effect; nearly all actives have a fitted effect of over 60% in size
#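 Nrf2 function is reported as luminescence of an ARE-controlled luciferase in A549 cells. Compounds were tested at several concentrations, and a CellTiter-Fluor read on the same wells flagged cytotoxicity.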
# TrxR1 substrate – is turned over as a substrate by rat TrxR1 | purified TrxR1 substrate turnover, NADPH consumption readout | 390,000 compounds, 0.01% hits | Potency, µM (highest dose often 114 µM), without a hit: at the highest dose activity change, negative = substrate turnover; also: % is scaled to controls: 0 for no effect and ±100 for the full control effect; nearly all actives have a fitted effect of over 50% in size
#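 Rat TrxR1, dispensed at 90 nM, was prereduced with 400 uM NADPH (final) for 5 min at ~22 deg C, then incubated with compound 15 min before 400 uM selenite. A first-read NADPH fluorescence drop versus no-compound background flagged substrates.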
# GALK inhibitor – inhibitors of human galactokinase. P51570. Purified GALK, Kinase-Glo residual ATP luminescence. Potency, µM (top dose mostly 57.5 µM), for inactives: at the top dose activity change, negative = inhibition, hits mostly inhibitors. 270,000 compounds, 0.007% hits; also: % is scaled to controls: 0 for no effect and ±100 for the full control effect
#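 Kinase-Glo Plus luminescence measured ATP left after a 1 h room-temperature reaction. The reaction used 5 nM GALK, 100 uM galactose and 35 uM ATP at pH 8.0 (20 mM HEPES, 5 mM MgCl2, 60 mM NaCl, 1 mM DTT, 0.01% BSA).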
# An asterisk follows results filed as active; i = inactive; ? = inconclusive; nt = no result shown; ! = a repeat was not active; [ ] = dose if it differs, or a comment. Calls follow the shape of the dose curve; as a rule, active = well fitted curve in the direction sought with a large enough effect; inconclusive = small, poorly fitted or top-dose-only effect, or another doubt; inactive = no such curve, though single readings can be large; an effect the other way counts as inactive or inconclusive. Potency is read from the fitted curve at half-maximal effect.
SMILES,A549 viability,TrxR1 inh,Nrf2 ARE act,Nrf2 inh,TrxR1 substrate,GALK inhibitor
CNCCc1c[nH]c2ccc(O)cc12,-4%,?,0%,-10%,6%[57.1 µM],nt
Cc1cccc(N2C(=O)NC(=O)/C(=C/c3cc4c(cc3[N+](=O)[O-])OCO4)C2=O)c1,0%,7.1µM*,1%,0%,9%[57.1 µM],3%
CCOc1ccc(NC(=O)c2cc3c(C)nn(-c4ccccc4)c3s2)cc1,-12%,43%,1%,?,36%,nt
O=C1NC(=O)C(=Cc2ccccc2Oc2ccc(F)cc2)C(=O)N1,4%,13µM*,0%,-3%,-4%[57.1 µM],-3%
CCOC(=O)C1=C(CN2CCN(c3ccc(C)cc3C)CC2)NC(=O)NC1c1ccc(OC)cc1 (stereo unspecified),-29%,1%,-1%,15µM*,-13%,nt
CNCCc1c[nH]c2ccccc12,-3%,56µM*,5%,28%,5%,8%
CCOC(=O)N1C(C)CN(/[N+]([O-])=N/Oc2ccc([N+](=O)[O-])cc2[N+](=O)[O-])CC1C (stereo unspecified),-20%,25µM*,nt,-15%,-12%,nt
Cc1cc(C)c(OCC(=O)N2CCN(c3ncc(C(F)(F)F)cc3Cl)CC2)c(C)c1,-5%,-5%,-1%,?,-7%,4%
COc1ccc(C(=O)Nc2ccc(S(=O)(=O)N(Cc3ccccc3)c3ccccc3)cc2)cc1,-1%,33%,1%,7.3µM*,5%,nt
CCOC(=O)c1cc2cc(OC)ccc2n1C1CCN(Cc2ccccc2)CC1,nt,nt,4%,nt,nt,nt
COc1cc(OC)cc(C(=O)Nc2nc(-c3nnn(-c4ccc(C)cc4)c3C)ns2)c1,4%,23%[57.1 µM],?,?,10%[57.1 µM],nt
CCC(C)N1C(=O)/C(=C/c2ccc3c(c2)CCN3CCCCl)C(=O)NC1=S (stereo unspecified),-2%,13µM*,3%,4%,0%,-8%
Cc1cc(=O)n(-c2ccccc2)n1C,-3%,24%,0%,?,0%,nt
O=C1NC(=O)N(CCC2=CCCCC2)C(=O)/C1=C/c1cccs1,2%,7.9µM*,0%,6%,4%[57.1 µM],-6%
CCOc1ccc(NC(=O)c2ccc(NC(=O)COC(=O)Cc3ccccc3)cc2)cc1,8%,26%,2%,?,-21%[57.1 µM],nt
C[C@H]1CCC/C=C/[C@@H]2C[C@H](O)C[C@H]2[C@@H](O)/C=C/C(=O)O1,?,-5%[11.4 µM],3%,0.26µM*,-7%[11.4 µM],nt
CC1CC(C)CC(C)C(O)C(C#N)=CC=CCC(C2CCCC2C(=O)O)OC(=O)CC(O)C(C)C1 (stereo unspecified),2.3µM*,12%[11.4 µM],-1%,0.52µM*,4%[11.4 µM],nt
N[C@@H](Cn1ccc(=O)[nH]c1=O)C(=O)O,nt,7%[57.1 µM],nt,nt,12%[57.1 µM],nt
COc1ccc(C2=NCC(=O)N(CC(=O)NCc3ccco3)c3sc4c(c32)CCCC4)cc1,?,?,6%,21µM*,1%,-2%
O=C1c2ccccc2-c2cc3ccccc3cc21,-2%,0%[11.4 µM],3.2µM*,?,5%[57.1 µM],nt
Nc1ccc2ccc3cccc[n+]3c2c1,?,71µM*,4%,13µM*,-17%,-6%
COC(=O)C1=C(c2ccccc2OCc2ccccc2)C[C@@H]2CC[C@H]1N2C(=O)NCc1ccc(C(F)(F)F)cc1,-13%,23%,-1%,16µM*,1%,nt
CC(C)(C)c1ccc(C(=O)Nc2ccc3nc(SCC(=O)N4CCCC4)sc3c2)cc1,?,15%,-3%,15µM*,-2%,nt
Cc1ccc(S(=O)(=O)Oc2ccccc2C=C2C(=O)NC(=O)NC2=O)cc1,nt,nt,3%,nt,nt,nt
CCN(CC(=O)Nc1ccccc1C(F)(F)F)C(=O)CCSc1ccc(F)cc1,-17%,-22%,2%,?,-15%,nt
